Source: PubChem BioAssay (EPA / NIEHS)
Activity calls are given as the source filed them. The calls were made as follows: active = hit-call score of the fitted dose curve at least 0.9, where 1 is the maximum; inactive = score below 0.9.

Test: ATG_NF_kB_CIS: Attagene CIS-FACTORIAL HepG2 Assay for human Nuclear Factor Kappa B (NF-kB) (AID 2282991)
Settings: HepG2 Attagene cis-factorial NF-kB reporter mRNA; actives raise or lower the signal
Procedure: ATG_CIS is a cell-based, multiplexed-readout assay that uses HepG2, a human liver cell line, with measurements taken at 24 hours after chemical dosing in a 24-well plate.ATG_NF_kB_CIS is one of 52 assay component(s) measured or calculated from the ATG_CIS assay. It is designed to make measurements of mRNA induction, a form of inducible reporter, as detected with fluorescence intensity signals by Reverse transcription polymerase chain reaction (RT-PCR) and Capillary electrophoresis technology.Data from the assay component ATG_NF_kB_CIS was analyzed into 1 assay endpoint. This assay endpoint, ATG_NF_kB_CIS, was analyzed with bidirectional fitting relative to DMSO as the negative control and baseline of activity. Using a type of inducible reporter, measures of mRNA for gain or loss-of-signal activity can be used to understand the reporter gene at the transcription factor-level as they relate to the gene NFKB1. Furthermore, this assay endpoint can be referred to as a primary readout, because this assay has produced multiple assay endpoints where this one serves a reporter gene function. To generalize the intended target to other relatable targets, this assay endpoint is annotated to the dna binding intended target family, where the subfamily is NF-kappa B.
Human liver HepG2 cells are transiently transfected with multiple reporter transcription units (MRTUs) in 6-well plates using FuGene 6 reagent (Roche; 3 ml FuGene/1 mg DNA). The MRTU constructs are regulated by a cis-regulating element (promoter). […] A major difference between the CIS and TRANS system is that in CIS activities of endogenous TFs are measured, whereas the TRANS assay evaluates changes in activities of exogenous, chimeric NR-Gal4 proteins. […] At the end of 24 hour incubation, total RNA was isolated using TriZol reagent (Invitrogen). The isolated RNA is then reverse-transcribed using oligo(dT) primer and Mo-MLV reverse transcriptase (Invitrogen) with DNAse I (Ambion) treatment for 30 min. The one-tenth of the produced cDNA was amplified by PCR using Taq DNA polymerase (Invitrogen) and two reporter sequence-specific primers. The PCR products were fluorescently labeled by primer extension with 6-arboxyfluorescein (6-FAM) 5'-labeled reporter sequence-specific primer (2 min at 95 C, 20 s at 68 C and 10 min at 72 C) and these products were digested with 5U of HpaI (New England Biolabs) for 2h at 37 C. The fragments were purified using Qiaquick PCR columns (Qiagen), analyzed on an ABI 3130xL genetic analyzer (Applied Biosystems) with peak positions identified by using a set of X-rhodamine (ROX)-labeled MapMarker1000 molecular weight standards (BioVentures). The raw capillary electrophoresis data was processed using Attagraph software (Attagene).

SMILES	outcome	AC50
ClC1=C(Cl)C2(Cl)C3C(Cl)C(Cl)CC3C1(Cl)C2(Cl)Cl (stereo not given)	inactive	
O=C(CBr)OCc1ccccc1	inactive	
O=S1(=O)OCC2C(CO1)C1(Cl)C(Cl)=C(Cl)C2(Cl)C1(Cl)Cl (stereo not given)		8.15 µM (active)
N#Cc1cc([N+](=O)[O-])ccc1N	inactive	
CC(O)C(F)(F)C(F)(F)F (stereo not given)	inactive	
Cc1cccc(N)c1	inactive	
CC(Cl)CN(C)C (stereo not given)	inactive	
Cc1ccc([N+](=O)[O-])cc1C	inactive	
CC(C)CBr	inactive	
FC(F)(F)c1ccc(Cl)cc1	inactive	
c1nc[nH]n1	inactive	
Cc1cc(C)c(C(=O)P(=O)(c2ccccc2)c2ccccc2)c(C)c1	inactive	
CCCCN(CC)C(=O)SCCC	inactive	
N#Cc1ccc(O)cc1	inactive	
CCOP(=S)(OCC)SCS(=O)(=O)CC	inactive	
COP(=O)(CCC(=O)NCO)OC	inactive	
Oc1ccc(I)cc1	inactive	
OCC(F)(F)OC(F)(F)C(F)(F)OC(F)(F)CO	inactive	
O=c1[nH]c2ccccc2c(=O)o1	inactive	
O=NN1CCCC1	inactive	

SMILES	outcome	AC50
Cn1[nH]nnc1=S	inactive	
O=[N+]([O-])c1ccc(Cl)c(Cl)c1	inactive	
CC(O)C#N (stereo not given)	inactive	
CCCCC(CC)COC(=O)c1c(Br)c(Br)c(Br)c(Br)c1C(=O)OCC(CC)CCCC (stereo not given)	inactive	
C/C(=N\NC(=O)Nc1cc(F)cc(F)c1)c1ncccc1C(=O)O	inactive	
N#Cc1c(-c2ccc(Cl)cc2)[nH]c(C(F)(F)F)c1Br	inactive	
CCCCOCCOP(=O)(OCCOCCCC)OCCOCCCC	inactive	
Nc1ccc([N+](=O)[O-])cc1Cl	inactive	
CO/N=C(/C(=O)OC)c1ccccc1COc1ccccc1C	inactive	
OCC(F)(F)OC(F)(F)C(F)(F)OC(F)(F)C(F)(F)OC(F)(F)F	inactive	
O=C(O)C(F)(F)C(F)(F)C(=O)O	inactive	
Cc1ccc(N)cc1N	inactive	
O=S(=O)(F)C(F)(F)C(F)(F)C(F)(F)C(F)(F)C(F)(F)C(F)(F)C(F)(F)C(F)(F)F	inactive	
Cc1ccc(C(=O)Cl)cc1	inactive	
CCC1(c2ccccc2)C(=O)N=C(O)NC1=O (stereo not given)	inactive	
CCCCC(CC)COP(=O)(Oc1ccccc1)Oc1ccccc1 (stereo not given)		159 µM (active)
CCCCN(CCCC)N=O	inactive	
N#C/C=C/c1ccccc1	inactive	
O=[N+]([O-])c1ccccc1	inactive	
O=C(O)C1C(C(=O)O)C2(Cl)C(Cl)=C(Cl)C1(Cl)C2(Cl)Cl (stereo not given)	inactive	
